# Measured values: PMC4336329 (PLoS ONE, 2015)
# Screen size: about 310,000 compounds; about 2,200 (0.71%) showed an effect of 50% or more. Effects have a minus sign here. The sample as a whole holds a higher share of strong results than the screen did.
# Biological target: human ether-à-go-go-related gene (hERG) potassium channel (human, UniProt Q12809)
# Assay: primary screen, population patch clamp on CHO cells stably expressing hERG; higher = less effect of the substance
# Chain of human ether-à-go-go-related gene (hERG) potassium channel (Q12809 whole entry, looked up): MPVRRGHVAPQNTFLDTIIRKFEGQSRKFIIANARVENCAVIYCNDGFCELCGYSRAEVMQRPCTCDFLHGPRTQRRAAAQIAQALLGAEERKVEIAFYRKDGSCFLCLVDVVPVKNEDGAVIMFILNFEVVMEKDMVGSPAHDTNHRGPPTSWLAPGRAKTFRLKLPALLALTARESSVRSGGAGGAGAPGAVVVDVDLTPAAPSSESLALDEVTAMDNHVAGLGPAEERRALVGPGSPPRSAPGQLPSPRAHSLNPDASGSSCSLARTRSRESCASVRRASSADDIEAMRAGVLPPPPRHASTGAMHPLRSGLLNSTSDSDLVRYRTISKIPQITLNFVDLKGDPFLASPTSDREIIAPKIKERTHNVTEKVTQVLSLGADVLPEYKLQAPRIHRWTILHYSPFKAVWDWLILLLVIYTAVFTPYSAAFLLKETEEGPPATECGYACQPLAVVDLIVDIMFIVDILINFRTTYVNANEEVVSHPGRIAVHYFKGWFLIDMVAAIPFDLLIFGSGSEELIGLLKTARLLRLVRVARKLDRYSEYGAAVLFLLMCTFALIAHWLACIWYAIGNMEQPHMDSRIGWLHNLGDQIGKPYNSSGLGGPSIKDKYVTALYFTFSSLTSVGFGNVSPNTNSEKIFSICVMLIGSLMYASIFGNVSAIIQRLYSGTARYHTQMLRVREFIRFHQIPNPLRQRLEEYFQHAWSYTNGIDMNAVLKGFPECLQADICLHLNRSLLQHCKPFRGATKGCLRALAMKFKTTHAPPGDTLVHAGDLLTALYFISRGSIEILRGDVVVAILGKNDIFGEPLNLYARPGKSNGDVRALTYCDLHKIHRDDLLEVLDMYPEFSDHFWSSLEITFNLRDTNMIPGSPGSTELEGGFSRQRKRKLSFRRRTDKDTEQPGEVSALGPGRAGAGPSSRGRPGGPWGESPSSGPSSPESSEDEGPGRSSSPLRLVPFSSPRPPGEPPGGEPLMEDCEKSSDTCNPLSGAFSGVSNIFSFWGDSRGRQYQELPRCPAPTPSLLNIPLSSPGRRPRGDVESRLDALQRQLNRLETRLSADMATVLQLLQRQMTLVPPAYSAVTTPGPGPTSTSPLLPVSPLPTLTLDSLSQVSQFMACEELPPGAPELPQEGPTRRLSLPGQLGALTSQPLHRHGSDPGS
row,SMILES,"hERG current change (%, negative = inhibition) at 1uM [%]"
1,NC(=O)c1cc(S(=O)(=O)N2CCN(c3ccc([N+](=O)[O-])cc3)CC2)cs1,-59.3
2,CN(Cc1ccccc1)S(=O)(=O)c1cc2c3c(c1)CCN3C(=O)CC2,6.98
3,Cc1ccc(S(=O)(=O)c2cc3c(=O)n4cccc(C)c4nc3n(CC3CCCO3)c2=N)cc1C (stereo not shown),12.9
4,CCOc1cc(CN2CCCC(CNC(=O)c3ccc(F)cc3)C2)ccc1OC (stereo not shown),-17
5,CN1CCN(C(=O)c2ccc(Oc3ccc([N+](=O)[O-])cc3)cc2)CC1,-11.7
6,CN1CCC(=NNC(=O)CN(c2cccc(Br)c2)S(C)(=O)=O)CC1,1.22
7,O=C1OCCC1Sc1nc2ccccc2c(=O)n1Cc1ccccc1 (stereo not shown),-64.6
8,CC(Oc1ccc(Cl)cc1)C(=O)OCC(=O)Nc1ncc(Cl)cc1Cl (stereo not shown),3.29
9,CCOc1ccc(CN2CCN(Cc3[nH]c4ccccc4c3C)CC2CCO)cc1 (stereo not shown),-75.2
10,CCOC(=O)c1c(CN2CCCCC2)n(C)c2cc(Br)c(O)cc12,-68.8
11,OCCC1CN(Cc2cccn2-c2cccnc2)CCN1CCc1ccccc1 (stereo not shown),-37.5
12,COC(=O)c1c(NC(=O)CN2C(=O)C(=O)N(CC(C)C)C2=O)sc(C)c1C,9.77
13,Cc1ccccc1-[n+]1c(-c2ccccc2)cc(-c2ccccc2)cc1-c1ccccc1.[O-][Cl+3]([O-])([O-])[O-],-55.8
14,CNCc1cc2ccc(C)cc2[nH]c1=O,-6.99
15,Cc1ccc(C)c(N/C(N)=N/c2nc(C)cc(C)n2)c1,-8.3
16,O=C1N(Cc2cccc(Cl)c2)C[C@@H]2C[C@@H](c3cccn3-c3cccnc3)N3CCC[C@@]123,3.63
17,CCN(C(=O)CSc1nc2cc(Cl)ccc2c(=O)n1CC(C)C)C1CCS(=O)(=O)C1 (stereo not shown),10.7
18,CC(C(=O)N1CCCC1)N(c1ccccc1)S(C)(=O)=O (stereo not shown),20.3
19,CCOc1ccccc1NC1c2ccccc2C(=O)N1Cc1ccco1 (stereo not shown),7.42
20,CCOC(=O)N1CCN(C(=O)/C(=C/c2ccc(OC)cc2)NC(=O)c2ccccc2)CC1,-27.1
21,CN(C(=O)c1ccc(OC2CCN(S(=O)(=O)N(C)C)CC2)cc1)C1CCCCC1,-1.59
22,COCCCNCCCCOc1ccc(Br)cc1Cl.O=C(O)C(=O)O,-61.5

row,SMILES,"hERG current change (%, negative = inhibition) at 1uM [%]"
1,CC(Nc1nc(N2CCOCC2)nc2ccccc12)c1ccccc1 (stereo not shown),-52.7
2,OCCC1CN(Cc2cccn2-c2ncccn2)CCN1CCc1ccccc1 (stereo not shown),-44.6
3,COc1ccc(C2c3ccc(O)cc3Oc3ncn4nc(-c5ccncc5)nc4c32)cc1OC (stereo not shown),-0.788
4,CC1CCC(C(C)C)C(OC(=O)C[n+]2cc(-c3ccc(Cl)cc3)n3c2CCC3)C1.[Cl-] (stereo not shown),-25.6
5,CCOc1cccc2sc(N(CCCN(C)C)C(=O)Cc3ccccc3)nc12.Cl,-83.7
6,COc1ccc(C(=O)Oc2ccc(F)cc2C(=O)/C=C/c2ccc(OC)c(OC)c2)cc1,0.79
7,OC(COC(c1ccccc1)c1ccccc1)CN1CCc2ccccc2C1 (stereo not shown),-75.3
8,COc1ccc(NC(=O)CN2CCN(CC(=O)Nc3ccccc3Cl)CC2)c(OC)c1,-48
9,C=CCS/C(N)=N\N=C\c1c(O)ccc2ccccc12,13.3
10,COc1ccc(N2CC(C(=O)N3CCC4(CC3)CC(=O)c3ccccc3O4)CC2=O)cc1 (stereo not shown),-34.8
11,CCCn1c(SCc2ccccn2)nc2c1c(=O)n(C)c(=O)n2C,16.5
12,COc1ccccc1N1CCN(CCCNC(=O)Nc2ccccc2)CC1,-28.8
13,Cc1ccc(Nc2nc(Cl)nc(NC(C)(C)C)n2)cc1,11.9
14,CCOC(=O)C1(Cc2ccccc2)CCN(Cc2ccc(C)s2)CC1,-2.06
15,Cc1ccc(Cn2c(=N)c(C#N)cc3c(=O)n4cccc(C)c4nc32)cc1,-2.14
16,CN(C)c1ccc(CNS(=O)(=O)c2csc(C(N)=O)c2)cc1,13
17,CCCCN(CC)CCCNC(=O)c1cn(-c2ccc(OC)cc2)c(=O)c2ccccc12,-7.85
18,Cc1ccccc1NS(=O)(=O)c1ccc(OCC(=O)NCc2ccccn2)cc1,3.12
19,CCOC(=O)CCCCC(=O)c1[nH]c(=O)[nH]c1CSc1nnc2c3ccccc3n(C(C)C)c2n1,-0.434
20,O=c1cc(CN2CCN(C/C=C/c3ccccc3)CC2)c2cc(O)ccc2o1,-86
21,O=C(NC1CCCCC1)N1CCC(c2nc3ccc(Cl)cc3[nH]2)CC1,6.29
22,Cc1nc(C)c(C(=O)Nc2nc3c(C)cccc3s2)o1,-4.12

row,SMILES,"hERG current change (%, negative = inhibition) at 1uM [%]"
1,Cc1ccccc1C(=O)NC1CCN(C(=O)N2CCOCC2)CC1,12.6
2,O=C(C[n+]1cccc2ccccc21)c1ccc([N+](=O)[O-])cc1.[Br-],-53.8
3,Cc1[nH]n(-c2ccc([N+](=O)[O-])cc2)c(=O)c1C=NCCN1CCN(C(=O)c2cccc(F)c2)CC1,-78
4,CCOC(=O)Cc1nnc(NC(=O)c2ccco2)s1,5.45
5,COC(=O)c1cc(C(=O)OC)cc(N2C(=O)CC(NNC(=O)c3ccccc3Br)C2=O)c1 (stereo not shown),4.08
6,CC(C1CC2CCC1C2)n1c(COc2ccccc2F)nnc1SCC(N)=O (stereo not shown),-1.9
7,COc1ccc(-c2nc(-c3ccc4c(c3)OCO4)[nH]c2-c2ccc(OC)cc2)cc1,14.7
8,CCCOc1ccc(C(=O)N2CCN(c3ccc(N)cc3Cl)CC2)cc1,-6.51
9,O=C(CN1CCN(C(=O)c2ccccc2)CC1)Nc1ncc(Br)cc1Br,-84.9
10,C/C(=N/NC(=O)CN1CCN(Cc2ccccc2)CC1)c1ccc([N+](=O)[O-])cc1,-72.9
11,Cc1cc(C)n(-c2nc(Nc3ccccc3)nc(-n3nc(C)cc3C)n2)n1,12.1
12,CCCc1n[nH]c2c1/C(=N\OCC)CC(C)(C)C2,12.8
13,CSc1ccc(CN2CCC(n3nccc3NC(=O)c3ccccc3C)CC2)cc1,-83.8
14,O=C(/C=C/c1cccc(Br)c1)NC1CCN(Cc2ccccc2)CC1,-27.7
15,O=C1CC2(CCN(C(=O)c3cccc(Br)c3)CC2)Oc2ccccc21,-56
16,O=C(c1cccc(C(F)(F)F)c1)C1CCCN(Cc2ccccc2O)C1 (stereo not shown),13.2
17,CCCCCc1n[nH]c2c1CCCC2,9.3
18,CCCCN(C)C(=O)C1CCN(Cc2ccccn2)CC1.O=C(O)C(=O)O,6.35
19,CCOc1ccc(CN2CCN(Cc3cccc4nonc34)CC2CCO)cc1 (stereo not shown),-84.6
20,Cc1cccc(C)c1NC(=O)CSc1nc2[nH]c(=O)cc(O)c2s1,4.15
21,CC(C)Oc1ccc(C(=O)NC2CCN(Cc3ccccc3)CC2)cc1,-21
22,CCCN1C(=O)c2ccc(C(=O)Nc3ccccc3C(=O)O)cc2C1=O,18

row,SMILES,"hERG current change (%, negative = inhibition) at 1uM [%]"
1,COc1ccc(CN(C)C(c2ccccc2)c2nnnn2-c2ccccc2C)c(OC)c1C (stereo not shown),11.5
2,CCN1CCN(CCCN(Cc2ccco2)C(=S)Nc2ccc(Cl)cc2)CC1,-18.6
3,COc1ccc(N=C2SC(CC(=O)Nc3ccccc3)C(=O)N2CCN2CCOCC2)cc1 (stereo not shown),3.66
4,CCCN1Cc2cccc(C(N)=O)c2C1=O,3.15
5,Cl.O=C(NCCCN1CCOCC1)c1ccc(Cl)c(S(=O)(=O)N2CCCCCC2)c1,-18.9
6,CCCc1cc(NCCCN2CCOCC2)n2c(nc3ccccc32)c1C#N,-37
7,O=C(CCC1COc2ccccc2O1)NCC1COc2ccccc2O1 (stereo not shown),6.41
8,CC(=O)N(C)c1ccc(NC(=O)Nc2ccc(Cl)cc2)cc1,8.67
9,C=CCn1c(=O)c(C(=O)Nc2ccc(C)cc2)c(O)c2ccccc21,15.6
10,Cc1cc(C)n2nc(NCc3cccc(Br)c3)nc2n1,-32.1
11,Fc1cccc(NC(=S)NNc2ccccc2)c1,10.7
12,Cc1ccc(NC(=O)/C(=C\c2cccs2)NC(=O)c2ccccc2)cc1,-1.02
13,Fc1ccc(NC(=S)NCCN2CCOCC2)c(F)c1F,12.2
14,Nc1nc(SCC(=O)c2cccs2)n[nH]1,6.15
15,CCN(C(=S)Nc1ccc(OC(F)F)cc1)C1CCCCC1,-1.82
16,Cc1nc2ccc([N+](=O)[O-])cc2c(=O)n1Cc1ccc([N+](=O)[O-])cc1,-76.5
17,Cc1cc(OCCCCOc2ccc(S(N)(=O)=O)c(C)c2)ccc1S(N)(=O)=O,12.7
18,CCc1cc(C(c2ccc(F)cc2)N2CCOCC2)c(NC(=O)c2ccccc2)s1 (stereo not shown),11.2
19,CCC(=O)c1ccc(OCC(O)CN2CCN(c3ccc(F)cc3)CC2)cc1 (stereo not shown),-15.1
20,CCOC(=O)C1(CCOc2ccccc2)CCN(Cc2ccc3c(c2)OCCO3)CC1,-25.8
21,COc1ccc(-c2[nH]ncc2CN(C)CCCN2CCOCC2)cc1F,12
22,COC(=O)c1ccc(Nc2cc(C)nc3ccc(C)cc23)cc1.Cl,-9.09
